# Data published in article PMC7862700, “An all-to-all approach to the identification of sequence-specific readers for epigenetic DNA modifications on cytosine”.
# Experiments:
# Assay in all cases: DAPPL (digital affinity profiling via proximity ligation, sequencing); 10 mM Tris-HCl pH 7.5, 50 mM NaCl, 1 mM DTT, 4% glycerol, room temperature, 30 min; GST-TFs on glutathione beads, 16-mer random dsDNA library, 0.1% formaldehyde crosslink after washing; high values mean tight binding
# FLI1 = biological target: T1, FLI1 (Homo sapiens, UniProt Q01543 1-452); conditions: protein: recombinant; tags: N-terminal GST; dsDNA, one strand shown
# T1 sequence: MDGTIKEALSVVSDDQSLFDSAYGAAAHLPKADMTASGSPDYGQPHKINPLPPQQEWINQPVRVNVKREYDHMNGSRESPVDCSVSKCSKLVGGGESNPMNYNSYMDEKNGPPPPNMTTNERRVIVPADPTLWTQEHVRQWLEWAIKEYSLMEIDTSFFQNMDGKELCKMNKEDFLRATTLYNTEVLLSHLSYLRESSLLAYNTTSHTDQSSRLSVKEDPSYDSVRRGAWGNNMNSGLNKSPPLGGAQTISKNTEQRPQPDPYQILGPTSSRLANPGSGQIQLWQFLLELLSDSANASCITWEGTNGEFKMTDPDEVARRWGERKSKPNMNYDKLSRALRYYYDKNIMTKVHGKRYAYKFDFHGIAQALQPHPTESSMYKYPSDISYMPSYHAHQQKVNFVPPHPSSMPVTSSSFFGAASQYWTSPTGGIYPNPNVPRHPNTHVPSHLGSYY
# In short: (§1)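 Human transcription factors fused to GST were expressed in yeast, captured on glutathione beads, given DNA barcodes and pooled with a GST-only negative control. Pools were incubated with 200 nmole of a 16-mer random double-stranded DNA library in Tris/NaCl/DTT/glycerol buffer at room temperature for 30 min. They were then washed, crosslinked with 0.1% formaldehyde, proximity-ligated (BsaI/T4 ligase, 1 h, 37 °C), PCR-amplified and sequenced on an Illumina NextSeq500. Binding signal is each 6-mer's read frequency for a factor divided by its frequency for the GST control.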
# ELK1 = biological target: T2, ELK1 (Homo sapiens, UniProt P19419 1-428); conditions: protein: recombinant; tags: N-terminal GST; dsDNA, one strand shown
# T2 sequence: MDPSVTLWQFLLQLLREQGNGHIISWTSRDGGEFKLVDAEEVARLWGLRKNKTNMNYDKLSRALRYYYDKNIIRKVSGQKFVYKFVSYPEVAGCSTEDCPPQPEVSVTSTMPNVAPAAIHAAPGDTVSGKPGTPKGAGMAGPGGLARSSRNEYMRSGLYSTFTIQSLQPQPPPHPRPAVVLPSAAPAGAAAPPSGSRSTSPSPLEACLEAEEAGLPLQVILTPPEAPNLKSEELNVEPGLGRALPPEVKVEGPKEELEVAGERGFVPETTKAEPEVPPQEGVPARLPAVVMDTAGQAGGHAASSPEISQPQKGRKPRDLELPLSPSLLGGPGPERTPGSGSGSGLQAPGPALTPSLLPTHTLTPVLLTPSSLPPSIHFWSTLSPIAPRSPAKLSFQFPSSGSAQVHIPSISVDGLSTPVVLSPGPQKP
# In short: as §1
# GABPA = biological target: T3, GABPA (Homo sapiens, UniProt Q06546 1-454); conditions: protein: recombinant; tags: N-terminal GST; dsDNA, one strand shown
# T3 sequence: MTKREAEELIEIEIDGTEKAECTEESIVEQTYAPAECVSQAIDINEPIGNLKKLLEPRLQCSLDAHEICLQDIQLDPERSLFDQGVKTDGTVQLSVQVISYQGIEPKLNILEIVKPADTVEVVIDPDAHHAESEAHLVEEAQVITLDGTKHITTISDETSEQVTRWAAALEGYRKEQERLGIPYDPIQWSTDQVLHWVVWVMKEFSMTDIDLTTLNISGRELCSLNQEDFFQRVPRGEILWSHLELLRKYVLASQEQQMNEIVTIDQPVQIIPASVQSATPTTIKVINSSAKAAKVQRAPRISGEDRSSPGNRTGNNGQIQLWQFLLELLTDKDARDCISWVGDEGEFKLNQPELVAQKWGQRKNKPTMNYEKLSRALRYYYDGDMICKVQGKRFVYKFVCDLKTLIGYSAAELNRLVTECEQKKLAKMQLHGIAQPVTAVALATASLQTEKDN
# In short: as §1
# ERG = biological target: T4, ERG (Homo sapiens, UniProt P11308 1-479); conditions: protein: recombinant; tags: N-terminal GST; dsDNA, one strand shown
# T4 sequence: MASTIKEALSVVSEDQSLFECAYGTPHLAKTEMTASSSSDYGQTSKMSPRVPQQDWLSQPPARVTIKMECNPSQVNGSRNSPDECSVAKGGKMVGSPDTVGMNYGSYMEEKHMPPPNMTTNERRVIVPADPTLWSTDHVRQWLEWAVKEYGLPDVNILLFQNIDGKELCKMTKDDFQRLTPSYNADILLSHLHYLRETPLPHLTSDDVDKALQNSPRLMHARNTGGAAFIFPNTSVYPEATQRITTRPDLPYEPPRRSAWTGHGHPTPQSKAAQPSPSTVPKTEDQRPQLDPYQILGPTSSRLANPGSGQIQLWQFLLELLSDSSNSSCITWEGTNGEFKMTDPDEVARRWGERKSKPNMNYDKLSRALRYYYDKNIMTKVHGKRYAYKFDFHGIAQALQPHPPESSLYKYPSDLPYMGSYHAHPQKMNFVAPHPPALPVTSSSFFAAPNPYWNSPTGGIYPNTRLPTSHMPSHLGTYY
# In short: as §1
# ELF1 = ELF1 (Homo sapiens, UniProt P32519 1-619); conditions: protein: recombinant; tags: N-terminal GST; dsDNA, one strand shown
# In short: as §1
# EHF = biological target: T5, EHF (Homo sapiens, UniProt Q9NZC4 1-300); conditions: protein: recombinant; tags: N-terminal GST; dsDNA, one strand shown
# T5 sequence: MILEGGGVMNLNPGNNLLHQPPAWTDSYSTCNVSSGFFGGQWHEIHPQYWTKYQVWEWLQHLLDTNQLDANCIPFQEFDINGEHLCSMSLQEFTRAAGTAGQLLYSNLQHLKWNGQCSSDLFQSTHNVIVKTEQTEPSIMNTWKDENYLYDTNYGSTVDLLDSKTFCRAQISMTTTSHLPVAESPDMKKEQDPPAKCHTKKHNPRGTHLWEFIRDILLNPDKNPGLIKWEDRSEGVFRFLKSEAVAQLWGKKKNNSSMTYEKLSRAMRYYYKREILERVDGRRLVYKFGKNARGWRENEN
# In short: as §1
# SPI1 = SPI1 (Homo sapiens, UniProt P17947 1-270); conditions: protein: recombinant; tags: N-terminal GST; dsDNA, one strand shown
# In short: as §1
# SPIB = SPIB (Homo sapiens, UniProt Q01892 1-262); conditions: protein: recombinant; tags: N-terminal GST; dsDNA, one strand shown
# In short: as §1
# ELK3 = biological target: T6, ELK3 (Homo sapiens, UniProt P41970 1-407); conditions: protein: recombinant; tags: N-terminal GST; dsDNA, one strand shown
# T6 sequence: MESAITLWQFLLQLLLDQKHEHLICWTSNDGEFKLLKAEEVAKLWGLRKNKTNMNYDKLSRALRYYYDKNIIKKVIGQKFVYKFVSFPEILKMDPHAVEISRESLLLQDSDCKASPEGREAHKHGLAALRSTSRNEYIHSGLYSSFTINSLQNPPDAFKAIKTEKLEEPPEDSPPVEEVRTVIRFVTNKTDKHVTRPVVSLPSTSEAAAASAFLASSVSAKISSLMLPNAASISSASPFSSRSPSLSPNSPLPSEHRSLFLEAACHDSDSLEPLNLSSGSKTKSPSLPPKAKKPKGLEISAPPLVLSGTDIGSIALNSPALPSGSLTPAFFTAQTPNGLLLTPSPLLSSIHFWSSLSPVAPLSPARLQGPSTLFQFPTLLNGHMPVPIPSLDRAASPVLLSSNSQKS
# In short: as §1
# FEV = biological target: T7, FEV (Homo sapiens, UniProt Q99581 1-238); conditions: protein: recombinant; tags: N-terminal GST; dsDNA, one strand shown
# T7 sequence: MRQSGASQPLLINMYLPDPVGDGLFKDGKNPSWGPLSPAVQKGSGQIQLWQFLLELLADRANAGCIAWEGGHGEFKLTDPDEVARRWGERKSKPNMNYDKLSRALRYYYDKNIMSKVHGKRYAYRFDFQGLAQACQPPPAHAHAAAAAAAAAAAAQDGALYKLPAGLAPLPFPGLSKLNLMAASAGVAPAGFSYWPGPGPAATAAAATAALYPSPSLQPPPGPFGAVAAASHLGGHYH
# In short: as §1
# ETV5 = ETV5 (Homo sapiens, UniProt P41161 1-510); conditions: protein: recombinant; tags: N-terminal GST; dsDNA, one strand shown
# In short: as §1
# HSF1 = HSF1 (Homo sapiens, UniProt Q00613 1-529); conditions: protein: recombinant; tags: N-terminal GST; chain copies: 3; dsDNA, one strand shown
# In short: as §1
# SPIC = biological target: T8, SPIC (Homo sapiens, UniProt Q8N5J4 1-248); conditions: protein: recombinant; tags: N-terminal GST; dsDNA, one strand shown
# T8 sequence: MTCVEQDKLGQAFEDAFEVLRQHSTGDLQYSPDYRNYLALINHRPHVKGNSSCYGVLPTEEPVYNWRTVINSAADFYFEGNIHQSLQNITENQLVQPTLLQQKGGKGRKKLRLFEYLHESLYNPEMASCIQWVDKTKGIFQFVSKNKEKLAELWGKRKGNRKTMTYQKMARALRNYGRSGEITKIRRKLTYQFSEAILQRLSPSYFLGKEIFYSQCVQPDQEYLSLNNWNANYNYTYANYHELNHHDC
# In short: as §1
# ELF4 = ELF4 (Homo sapiens, UniProt Q99607 1-663); conditions: protein: recombinant; tags: N-terminal GST; dsDNA, one strand shown
# In short: as §1
# ELK4 = biological target: T9, ELK4 (Homo sapiens, UniProt P28324-2 1-405); conditions: protein: recombinant; tags: N-terminal GST; dsDNA, one strand shown
# T9 sequence: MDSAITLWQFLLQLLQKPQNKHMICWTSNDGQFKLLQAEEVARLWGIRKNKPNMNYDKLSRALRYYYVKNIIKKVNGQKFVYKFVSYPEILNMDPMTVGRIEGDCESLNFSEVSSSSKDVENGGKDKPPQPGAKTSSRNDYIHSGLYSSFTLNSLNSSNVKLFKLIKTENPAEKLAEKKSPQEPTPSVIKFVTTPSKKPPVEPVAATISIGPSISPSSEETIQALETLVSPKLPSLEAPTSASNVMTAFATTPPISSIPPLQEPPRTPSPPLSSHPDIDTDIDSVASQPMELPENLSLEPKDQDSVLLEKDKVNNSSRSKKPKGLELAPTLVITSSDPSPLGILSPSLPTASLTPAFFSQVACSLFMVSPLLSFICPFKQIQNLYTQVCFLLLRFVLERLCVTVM
# In short: as §1
# ETV2 = biological target: T10, ETV2 (Homo sapiens, UniProt O00321 1-342); conditions: protein: recombinant; tags: N-terminal GST; dsDNA, one strand shown
# T10 sequence: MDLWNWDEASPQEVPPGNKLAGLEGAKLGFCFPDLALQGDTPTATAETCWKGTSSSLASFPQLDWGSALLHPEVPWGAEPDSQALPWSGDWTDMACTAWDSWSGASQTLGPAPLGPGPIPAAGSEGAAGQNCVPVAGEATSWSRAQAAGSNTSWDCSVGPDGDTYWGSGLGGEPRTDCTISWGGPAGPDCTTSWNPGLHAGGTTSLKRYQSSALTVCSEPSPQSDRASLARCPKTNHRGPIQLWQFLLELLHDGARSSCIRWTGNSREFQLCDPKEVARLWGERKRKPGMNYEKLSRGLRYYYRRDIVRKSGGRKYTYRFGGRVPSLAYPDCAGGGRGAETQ
# In short: as §1
# ELF3 = biological target: T11, ELF3 (Homo sapiens, UniProt P78545 1-371); conditions: protein: recombinant; tags: N-terminal GST; dsDNA, one strand shown
# T11 sequence: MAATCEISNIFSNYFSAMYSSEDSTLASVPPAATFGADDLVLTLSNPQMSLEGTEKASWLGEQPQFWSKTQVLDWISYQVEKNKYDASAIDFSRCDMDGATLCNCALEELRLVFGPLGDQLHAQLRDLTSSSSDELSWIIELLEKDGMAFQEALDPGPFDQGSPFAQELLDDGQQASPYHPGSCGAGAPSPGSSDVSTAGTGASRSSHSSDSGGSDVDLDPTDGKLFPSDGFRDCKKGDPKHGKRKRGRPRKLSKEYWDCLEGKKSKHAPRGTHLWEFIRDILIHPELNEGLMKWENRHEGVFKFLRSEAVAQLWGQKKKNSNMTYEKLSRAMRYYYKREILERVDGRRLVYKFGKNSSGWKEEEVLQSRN
# In short: as §1
# CRX = CRX (Homo sapiens, UniProt O43186 1-299); conditions: protein: recombinant; tags: N-terminal GST; dsDNA, one strand shown
# In short: as §1
# ETV1 = ETV1 (Homo sapiens, UniProt P50549 1-477); conditions: protein: recombinant; tags: N-terminal GST; dsDNA, one strand shown
# In short: as §1
# Chain of SPIB (Q01892 whole entry): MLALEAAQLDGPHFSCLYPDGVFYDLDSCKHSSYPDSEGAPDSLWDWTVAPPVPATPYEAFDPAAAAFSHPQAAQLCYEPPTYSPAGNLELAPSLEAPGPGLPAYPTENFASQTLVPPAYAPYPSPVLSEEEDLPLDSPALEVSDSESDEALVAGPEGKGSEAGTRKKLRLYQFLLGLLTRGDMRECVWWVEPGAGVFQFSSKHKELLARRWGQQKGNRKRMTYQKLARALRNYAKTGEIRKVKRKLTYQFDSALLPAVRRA
# Chain of ETV5 (P41161 whole entry): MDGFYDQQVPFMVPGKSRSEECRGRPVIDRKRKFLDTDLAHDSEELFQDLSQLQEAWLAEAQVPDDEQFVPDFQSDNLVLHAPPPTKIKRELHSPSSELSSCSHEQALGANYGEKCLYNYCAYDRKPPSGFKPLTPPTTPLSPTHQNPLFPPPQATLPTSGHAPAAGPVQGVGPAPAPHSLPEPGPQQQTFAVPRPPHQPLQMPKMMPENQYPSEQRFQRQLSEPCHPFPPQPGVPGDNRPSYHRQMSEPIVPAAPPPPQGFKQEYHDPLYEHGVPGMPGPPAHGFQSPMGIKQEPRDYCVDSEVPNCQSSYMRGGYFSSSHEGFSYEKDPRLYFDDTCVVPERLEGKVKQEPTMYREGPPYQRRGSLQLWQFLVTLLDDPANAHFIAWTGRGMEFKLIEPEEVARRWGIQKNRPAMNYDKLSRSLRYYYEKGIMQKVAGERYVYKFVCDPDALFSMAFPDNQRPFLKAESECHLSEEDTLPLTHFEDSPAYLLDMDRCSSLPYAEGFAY
# Chain of ETV1 (P50549 whole entry): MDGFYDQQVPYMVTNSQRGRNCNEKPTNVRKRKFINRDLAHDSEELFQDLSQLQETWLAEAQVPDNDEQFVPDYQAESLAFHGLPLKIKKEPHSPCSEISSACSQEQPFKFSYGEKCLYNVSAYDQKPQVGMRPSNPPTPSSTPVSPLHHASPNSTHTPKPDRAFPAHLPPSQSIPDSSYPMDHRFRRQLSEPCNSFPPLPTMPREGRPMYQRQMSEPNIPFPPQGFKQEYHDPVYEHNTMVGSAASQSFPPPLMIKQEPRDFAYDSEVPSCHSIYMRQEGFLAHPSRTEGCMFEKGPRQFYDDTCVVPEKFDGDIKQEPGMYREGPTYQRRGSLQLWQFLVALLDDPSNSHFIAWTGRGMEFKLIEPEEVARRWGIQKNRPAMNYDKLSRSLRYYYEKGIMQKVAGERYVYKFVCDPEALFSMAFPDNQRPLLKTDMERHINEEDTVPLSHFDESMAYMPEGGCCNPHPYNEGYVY
# Chain of CRX (O43186 whole entry): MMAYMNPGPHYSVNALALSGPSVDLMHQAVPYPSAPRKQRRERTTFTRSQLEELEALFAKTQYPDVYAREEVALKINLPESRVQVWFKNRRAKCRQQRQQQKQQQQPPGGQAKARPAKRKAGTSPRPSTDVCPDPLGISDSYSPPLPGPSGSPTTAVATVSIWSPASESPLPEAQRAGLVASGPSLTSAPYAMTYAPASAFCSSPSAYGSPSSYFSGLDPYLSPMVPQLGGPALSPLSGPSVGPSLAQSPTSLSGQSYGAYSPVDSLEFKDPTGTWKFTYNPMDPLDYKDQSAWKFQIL
# Chain of HSF1 (Q00613 whole entry): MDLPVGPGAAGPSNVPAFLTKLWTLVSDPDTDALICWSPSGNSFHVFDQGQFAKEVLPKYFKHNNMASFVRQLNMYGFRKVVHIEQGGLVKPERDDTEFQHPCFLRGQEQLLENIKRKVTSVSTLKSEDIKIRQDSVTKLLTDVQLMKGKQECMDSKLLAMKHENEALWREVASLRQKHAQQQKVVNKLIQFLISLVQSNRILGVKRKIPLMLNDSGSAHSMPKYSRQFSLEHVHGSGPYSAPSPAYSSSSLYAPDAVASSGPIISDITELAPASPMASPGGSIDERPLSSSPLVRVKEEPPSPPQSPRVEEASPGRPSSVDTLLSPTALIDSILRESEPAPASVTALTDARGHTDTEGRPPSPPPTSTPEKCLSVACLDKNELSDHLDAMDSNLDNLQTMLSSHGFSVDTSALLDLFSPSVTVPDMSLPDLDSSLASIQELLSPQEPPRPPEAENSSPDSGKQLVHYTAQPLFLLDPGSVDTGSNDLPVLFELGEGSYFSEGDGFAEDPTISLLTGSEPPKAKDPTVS
# Chain of ELF4 (Q99607 whole entry): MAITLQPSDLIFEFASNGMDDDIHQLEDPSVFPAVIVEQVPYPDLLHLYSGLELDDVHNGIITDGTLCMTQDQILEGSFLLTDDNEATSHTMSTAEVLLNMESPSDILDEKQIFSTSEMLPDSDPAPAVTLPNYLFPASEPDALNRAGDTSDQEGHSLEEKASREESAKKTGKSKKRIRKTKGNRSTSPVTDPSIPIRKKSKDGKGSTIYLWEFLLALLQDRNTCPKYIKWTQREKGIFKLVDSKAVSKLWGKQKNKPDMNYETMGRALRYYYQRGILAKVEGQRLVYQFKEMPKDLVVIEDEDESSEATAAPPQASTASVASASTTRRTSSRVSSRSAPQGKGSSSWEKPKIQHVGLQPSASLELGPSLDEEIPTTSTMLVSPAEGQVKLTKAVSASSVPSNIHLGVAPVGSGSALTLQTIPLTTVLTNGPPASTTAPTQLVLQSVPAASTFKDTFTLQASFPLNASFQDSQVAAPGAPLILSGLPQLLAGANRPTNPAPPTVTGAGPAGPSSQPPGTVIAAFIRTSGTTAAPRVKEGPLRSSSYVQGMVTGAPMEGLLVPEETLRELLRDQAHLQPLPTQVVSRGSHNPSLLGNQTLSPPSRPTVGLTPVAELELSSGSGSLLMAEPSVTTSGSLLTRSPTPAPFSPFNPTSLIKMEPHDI
# Chain of ELF1 (P32519 whole entry): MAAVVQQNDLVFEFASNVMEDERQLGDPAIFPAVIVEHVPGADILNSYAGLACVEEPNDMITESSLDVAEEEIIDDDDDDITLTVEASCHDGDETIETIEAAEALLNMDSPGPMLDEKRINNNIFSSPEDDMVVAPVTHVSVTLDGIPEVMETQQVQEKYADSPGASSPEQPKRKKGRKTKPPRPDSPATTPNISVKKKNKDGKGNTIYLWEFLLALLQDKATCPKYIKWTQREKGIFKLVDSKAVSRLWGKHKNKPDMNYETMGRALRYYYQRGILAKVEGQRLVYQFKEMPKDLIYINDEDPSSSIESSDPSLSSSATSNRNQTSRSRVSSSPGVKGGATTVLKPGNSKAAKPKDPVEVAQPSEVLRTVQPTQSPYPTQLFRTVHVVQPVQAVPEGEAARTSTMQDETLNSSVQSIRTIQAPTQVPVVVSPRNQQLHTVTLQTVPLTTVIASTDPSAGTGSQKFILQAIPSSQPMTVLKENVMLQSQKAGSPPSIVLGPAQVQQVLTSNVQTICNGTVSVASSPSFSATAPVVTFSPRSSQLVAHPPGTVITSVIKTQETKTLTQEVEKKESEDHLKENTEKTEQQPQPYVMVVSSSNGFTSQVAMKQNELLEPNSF
sequence,measurement,setting,value
ACAATC,binding signal,FLI1,"1.08 fold enrichment (6-mer frequency, TF over GST control)"
same,binding signal,ELK1,"1.09 fold enrichment (6-mer frequency, TF over GST control)"
same,binding signal,GABPA,"1.19 fold enrichment (6-mer frequency, TF over GST control)"
same,binding signal,ERG,"1.16 fold enrichment (6-mer frequency, TF over GST control)"
same,binding signal,ELF1,"1.21 fold enrichment (6-mer frequency, TF over GST control)"
same,binding signal,EHF,"1.13 fold enrichment (6-mer frequency, TF over GST control)"
same,binding signal,SPI1,"1.12 fold enrichment (6-mer frequency, TF over GST control)"
same,binding signal,SPIB,"1.09 fold enrichment (6-mer frequency, TF over GST control)"
same,binding signal,ELK3,"1.13 fold enrichment (6-mer frequency, TF over GST control)"
same,binding signal,FEV,"1.11 fold enrichment (6-mer frequency, TF over GST control)"
same,binding signal,ETV5,"1.1 fold enrichment (6-mer frequency, TF over GST control)"
same,binding signal,HSF1,"1.43 fold enrichment (6-mer frequency, TF over GST control)"
same,binding signal,SPIC,"1.17 fold enrichment (6-mer frequency, TF over GST control)"
same,binding signal,ELF4,"1.11 fold enrichment (6-mer frequency, TF over GST control)"
same,binding signal,ELK4,"1.15 fold enrichment (6-mer frequency, TF over GST control)"
same,binding signal,ETV2,"1.18 fold enrichment (6-mer frequency, TF over GST control)"
same,binding signal,ELF3,"1.29 fold enrichment (6-mer frequency, TF over GST control)"
same,binding signal,CRX,"1.36 fold enrichment (6-mer frequency, TF over GST control)"
same,binding signal,ETV1,"1.16 fold enrichment (6-mer frequency, TF over GST control)"
